TPT1 inh – Candida albicans TPT1 enzyme inhibitors, primary screen, biochemical, fluorescence polarization. tRNA 2'-phosphotransferase TPT1 (Candida albicans SC5314). inhibition, % at 5 µM. recombinant caTPT1, FP RNA substrate dephosphorylation. actives 0.81% (n = 300,000);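 active means inhibition above the mean of all tested compounds plus 3 SD, set per screening campaign, cut at about 24% in these data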;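 further: plate controls were DMSO alone for no effect and ferristatin control at 100 nM for full effect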
Rpn11 block – Rpn11 (PSMD14) deubiquitinase inhibitors, primary screen, biochemical, fluorescence polarization, uHTS; 26S proteasome non-ATPase regulatory subunit 14 (Homo sapiens), O00487; human 26S proteasome, Ub4-pepOG fluorescence polarization; 20S core pre-blocked with epoxomicin; inhibition, % at 20 µM; actives 0.59% (n = 360,000); AID 588493, 2011;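 active means inhibition at 20 µM, scaled to each plate's controls, above about 33%, limit read from the data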
PHOSPHO1 inh – PubChem AID 1565 | actives 1.1% (n = 290,000) | Phosphoethanolamine/phosphocholine phosphatase (Homo sapiens), Q8TCT1 | recombinant PHOSPHO1, absorbance phosphatase assay | inhibition, % at 13.3 µM; in the data active means inhibition above about 60%
CTSL1 counter – Fasciola hepatica cathepsin L1 inhibitors, primary screen, counter-screen for PFM18AAP inhibitor project, biochemical, QFRET, fluorogenic peptide substrate | inhibition, % at 5.96 µM | actives 0.49% (n = 300,000) | AID 1906, 2009 | recombinant F. hepatica cathepsin L1, Z-Leu-Arg-MCA fluorescence;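 active means inhibition above the mean of all tested compounds plus 3 SD, set per screening campaign, cut at about 17% in these data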;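 further: 0% = plate median of test compound wells and 100% = 1 µM Z-Phe-Ala-diazomethylketone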
HNF4A DNA FP – change in binding of human HNF4A to DNA, primary screen, biochemical, fluorescence polarization, FITC-DNA | actives 0.3% (n = 360,000) | Hepatocyte nuclear factor 4-alpha (Homo sapiens), P41235 | activity change, % at 10 µM | 1 h; in the data active means activity change above about 30%, passing the limit was not always enough
NRP1-CendR mod – modulators of CendR peptide binding to NRP-1, primary screen, biochemical, fluorescence polarization, uHTS; actives 0.85% (n = 360,000); FAM-RPARPAR peptide binding to NRP-1; inhibition, % at 25 µM;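 active means inhibition or corrected inhibition above about 18%, plus a signal ratio from 0.5 to 1.5, limit read from the data, passing the limit was not always enough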
Target sequence (O14786 whole entry, looked up): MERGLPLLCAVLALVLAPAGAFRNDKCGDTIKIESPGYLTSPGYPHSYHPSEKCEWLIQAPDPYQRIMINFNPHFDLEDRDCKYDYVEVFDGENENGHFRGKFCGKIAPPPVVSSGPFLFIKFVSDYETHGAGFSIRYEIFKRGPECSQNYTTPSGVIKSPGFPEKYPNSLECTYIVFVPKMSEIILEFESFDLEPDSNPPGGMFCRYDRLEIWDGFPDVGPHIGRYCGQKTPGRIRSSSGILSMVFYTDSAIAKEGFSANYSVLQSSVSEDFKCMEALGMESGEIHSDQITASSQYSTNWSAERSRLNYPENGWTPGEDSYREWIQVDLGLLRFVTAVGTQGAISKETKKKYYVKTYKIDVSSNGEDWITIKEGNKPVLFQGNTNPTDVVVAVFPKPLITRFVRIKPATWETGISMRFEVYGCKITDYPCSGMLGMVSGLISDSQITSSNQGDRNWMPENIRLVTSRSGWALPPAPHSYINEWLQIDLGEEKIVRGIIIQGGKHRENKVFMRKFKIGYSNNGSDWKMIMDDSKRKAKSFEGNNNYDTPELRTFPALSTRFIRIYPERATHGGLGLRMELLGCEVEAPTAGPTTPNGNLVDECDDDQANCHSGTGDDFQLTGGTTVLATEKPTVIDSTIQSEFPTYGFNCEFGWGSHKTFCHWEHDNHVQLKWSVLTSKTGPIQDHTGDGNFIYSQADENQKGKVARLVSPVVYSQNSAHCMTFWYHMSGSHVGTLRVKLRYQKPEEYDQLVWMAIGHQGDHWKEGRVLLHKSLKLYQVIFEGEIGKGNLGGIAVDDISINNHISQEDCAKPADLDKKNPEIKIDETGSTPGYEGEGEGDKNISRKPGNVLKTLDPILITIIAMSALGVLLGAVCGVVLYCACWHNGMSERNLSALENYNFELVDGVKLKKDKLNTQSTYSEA
caTPT1 confirm – Candida albicans TPT1 inhibitors, confirmation, biochemical, fluorescence polarization, triplicate | shares compounds with TPT1 inh | recombinant caTPT1, RNase T1 coupled | inhibition, % at 5 µM | actives 74% (n = 2,400) | AID 2149, 2009;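 active means inhibition above the primary screen limit, the mean inhibition of all tested compounds plus 3 SD, cut at about 25% in these data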
RNase T1 inh – RNase T1 inhibitors, counter-screen for TPT1 inhibitor project, biochemical, fluorescence polarization. shares compounds with TPT1 inh. RNase T1 cleavage, 1536-well. inhibition, % at 5 µM. actives 83% (n = 2,400);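 active means inhibition above the solvent-only control well mean plus 3 SD, limit set per screening run, cut at about 23% in these data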;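 further: plate controls were DMSO wells with enzyme for no effect and wells without RNase T1 for full effect; inhibitors block cleavage so intact labeled substrate keeps polarization high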
Starred values were filed as active, the others as inactive. This is a sample that favours compounds with a hit; in the whole collection about 3.3% have one here.

How did Cc1ccc(C2C(C#N)=C(N)Oc3c2sc2ccccc32)o1 (centres undefined) do in these assays?
TPT1 inh: 65*; PHOSPHO1 inh: 12; CTSL1 counter: 3; caTPT1 confirm: 86*; RNase T1 inh: 96*

How did CCCC(C(=O)O)N1C(=O)/C(=C/c2cccn2C)SC1=S (centres undefined) do in these assays?
TPT1 inh: 107*; PHOSPHO1 inh: 11; CTSL1 counter: 10; HNF4A DNA FP: 115; NRP1-CendR mod: -265; caTPT1 confirm: 121*; RNase T1 inh: 127*

What do the screens show for `CSc1ccc(C2NC(=O)c3c(sc4c3CCN(C)C4)N2)cc1` (centres undefined)?
TPT1 inh: 105*; PHOSPHO1 inh: 7; CTSL1 counter: 2; HNF4A DNA FP: 54; NRP1-CendR mod: -128; caTPT1 confirm: 97*; RNase T1 inh: 101*

What do the screens show for `COC(=O)c1ccc(COc2cccn3c(N(C)C(=O)CCC4CCCC4)c(C)nc23)cc1`?
Rpn11 block: 7; HNF4A DNA FP: 1; NRP1-CendR mod: 19

What do the screens show for `Cc1nnc(-c2ccccc2)c(=O)n1/N=C/c1c(O)ccc2ccccc12`?
TPT1 inh: 159*; PHOSPHO1 inh: -31; CTSL1 counter: 9; HNF4A DNA FP: 19; NRP1-CendR mod: -66; caTPT1 confirm: 79*; RNase T1 inh: 84*

What do the screens show for `CSC1=NSC2=NC(=O)/C(=C/c3coc4ccc(O)cc4c3=O)C(=N)N12`?
TPT1 inh: 70*; PHOSPHO1 inh: 9; CTSL1 counter: -3; HNF4A DNA FP: 103; NRP1-CendR mod: 137; caTPT1 confirm: 116*; RNase T1 inh: 113*

Results for O=C1C2C3C=CC(C3)C2C(=O)N1c1ccc(N2CCN(c3ccccn3)CC2)c([N+](=O)[O-])c1 (centres undefined) ?
TPT1 inh: 0; Rpn11 block: 6; PHOSPHO1 inh: 36; CTSL1 counter: -2; HNF4A DNA FP: 0; NRP1-CendR mod: 4

How did COc1ccc(/C=N\Nc2ccc([N+](=O)[O-])cc2)c(C(=O)O)c1OC do in these assays?
TPT1 inh: 38*; Rpn11 block: -8; PHOSPHO1 inh: 3; CTSL1 counter: 2; HNF4A DNA FP: 1; NRP1-CendR mod: -14; caTPT1 confirm: 46*; RNase T1 inh: 60*

How did N=C1/C(=C\c2coc3ccccc3c2=O)C(=O)N=C2SC=CN12 do in these assays?
TPT1 inh: 40*; PHOSPHO1 inh: -15; CTSL1 counter: 6; HNF4A DNA FP: 9; NRP1-CendR mod: 133; caTPT1 confirm: 34*; RNase T1 inh: 47*

What do the screens show for `CCOC(=O)N1CCN(/C=C(\C#N)c2nc3ccccc3s2)CC1`?
TPT1 inh: 75*; PHOSPHO1 inh: 8; CTSL1 counter: 2; HNF4A DNA FP: 29; NRP1-CendR mod: -76; caTPT1 confirm: 44*; RNase T1 inh: 54*

What do the screens show for `CCOc1ccc2nc(SCC(=O)c3cccs3)sc2c1`?
TPT1 inh: -6; Rpn11 block: 15; PHOSPHO1 inh: 0; CTSL1 counter: 0; HNF4A DNA FP: 1; NRP1-CendR mod: -4

How did COc1cc2cc(/C=C/C(=O)c3ccco3)c(Cl)nc2cc1OC do in these assays?
TPT1 inh: 33*; PHOSPHO1 inh: 6; CTSL1 counter: 0; HNF4A DNA FP: 16; NRP1-CendR mod: -137; caTPT1 confirm: 47*; RNase T1 inh: 56*

How did O=C(N/N=C/c1c(O)ccc2ccccc12)c1ccc(Br)o1 do in these assays?
TPT1 inh: 39*; Rpn11 block: 37; PHOSPHO1 inh: 31; CTSL1 counter: 4; HNF4A DNA FP: 13; NRP1-CendR mod: -82; caTPT1 confirm: 51*; RNase T1 inh: 56*

How did C=CCOc1ccc(C2C(C(=O)c3cccs3)=C(O)C(=O)N2c2nnc(C)s2)cc1 (centres undefined) do in these assays?
TPT1 inh: -36; Rpn11 block: -72; CTSL1 counter: 4; HNF4A DNA FP: -75; NRP1-CendR mod: 143

How did Cc1cc(C)c2cc3c(N)c(C(=O)N4CCc5ccccc5C4)sc3nc2c1 do in these assays?
TPT1 inh: 26*; Rpn11 block: 35; PHOSPHO1 inh: 2; CTSL1 counter: 1; HNF4A DNA FP: 9; NRP1-CendR mod: -44; caTPT1 confirm: 21; RNase T1 inh: 37*

Results for Cc1cc(/C=C2/C(=O)N(C)C(=S)N2C)ccc1N1CCCC1 ?
TPT1 inh: 159*; PHOSPHO1 inh: 18; CTSL1 counter: 1; HNF4A DNA FP: 112; NRP1-CendR mod: 90; caTPT1 confirm: 155*; RNase T1 inh: 142*

What do the screens show for `COCCN(C(=O)CCC(=O)Nc1cc(C)on1)C(C(=O)NC1CCCC1)c1ccccc1C` (centres undefined)?
TPT1 inh: 1; Rpn11 block: 3; PHOSPHO1 inh: 26; CTSL1 counter: 2; HNF4A DNA FP: 3; NRP1-CendR mod: 9

What do the screens show for `CCC(=O)N(Cc1cc(=O)[nH]c2ccccc12)c1ccc(C)cc1C`?
TPT1 inh: -2; Rpn11 block: -4; PHOSPHO1 inh: 6; CTSL1 counter: -3; HNF4A DNA FP: 1; NRP1-CendR mod: 7

How did Cc1cccc(C)c1NC(=O)Cn1cnc2c(=O)n(C)c(=O)n(C)c21 do in these assays?
TPT1 inh: -2; Rpn11 block: 0; PHOSPHO1 inh: -38; CTSL1 counter: 4; HNF4A DNA FP: 1; NRP1-CendR mod: 9

How did Cc1cccc(C)c1-n1c(C)cc(/C=N\Nc2ccc([N+](=O)[O-])cn2)c1C do in these assays?
TPT1 inh: 75*; PHOSPHO1 inh: 52; CTSL1 counter: 7; HNF4A DNA FP: 38; NRP1-CendR mod: -54; caTPT1 confirm: 67*; RNase T1 inh: 79*

What do the screens show for `CN1C(=S)SC(N(O)C(=O)Nc2ccccc2)C1(C)C` (centres undefined)?
TPT1 inh: -5; Rpn11 block: -2; PHOSPHO1 inh: 14; CTSL1 counter: 2; HNF4A DNA FP: 1; NRP1-CendR mod: -11

Screens: PubChem BioAssay, several laboratories
